About 4,000 (25%) of roughly 16,000 compounds were called active. Roughly 26% stayed inconclusive and do not appear here. Calls come from the whole dose curve; as a rule, active = well fitted curve in the direction sought with a large enough effect; inconclusive = small, poorly fitted or top-dose-only effect, or effect the other way; inactive = no such curve, though single readings can be large or run the other way. These entries were drawn from the full list.
Target: Cytochrome P450 2C9 (Homo sapiens) (UniProt P11712)
Sequence (P11712 whole entry, looked up): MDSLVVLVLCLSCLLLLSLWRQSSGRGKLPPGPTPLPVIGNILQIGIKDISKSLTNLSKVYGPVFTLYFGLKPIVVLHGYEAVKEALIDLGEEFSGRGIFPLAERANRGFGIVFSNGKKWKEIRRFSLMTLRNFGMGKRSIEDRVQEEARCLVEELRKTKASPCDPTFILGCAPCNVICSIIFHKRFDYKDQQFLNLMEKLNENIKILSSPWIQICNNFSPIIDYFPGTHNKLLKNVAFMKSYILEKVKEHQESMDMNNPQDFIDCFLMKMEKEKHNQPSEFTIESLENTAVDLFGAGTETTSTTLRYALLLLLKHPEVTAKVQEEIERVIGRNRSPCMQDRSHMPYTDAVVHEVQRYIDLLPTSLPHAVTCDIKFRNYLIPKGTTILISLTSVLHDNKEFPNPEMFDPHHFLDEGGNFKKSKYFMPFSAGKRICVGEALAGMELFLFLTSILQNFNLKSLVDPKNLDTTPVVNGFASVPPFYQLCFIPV
Assay: Cytochrome panel assay with activity outcomes
Conditions: recombinant CYP, pro-luciferin dealkylation, luminescence, p450-cyp2c9; series mostly up to 57.1 µM
% is set by controls: 0 for no effect and ±100 for the full control effect.

AC50, active:
O=C(O)COC(=O)Cc1ccccc1Nc1c(Cl)cccc1Cl 1.58 µM, CNC(=O)c1sc(SC)cc1-c1ccc(Cl)cc1 5.62 µM, CCOC(=O)CSc1cc(=O)n(C)c2cc(Cl)ccc12 14.1 µM, COc1cccc(-c2cc(C(F)(F)F)nc(N3CCOCC3)n2)c1 15.8 µM, O=C1CN(C(=O)c2ccc(Br)o2)C(c2ccc(F)cc2)c2cc(Cl)ccc2N1 (configuration not stated) 6.31 µM, O=C(CC(c1ccccc1)c1ccccc1)Nc1ccc2c(c1)OCCO2 4.47 µM, COc1cc2nc(SCc3ccc(Cl)cc3Cl)n(Cc3cccs3)c(=N)c2cc1OC 2.51 µM, O=C(Cc1ccccc1I)Nc1ccccc1 25.1 µM, Cc1cccc(OCCn2c(S(=O)(=O)O)nc3ccccc32)c1 5.62 µM, C/C(=N\Nc1nnc(-c2ccccc2)c(-c2ccccc2)n1)c1cccc([N+](=O)[O-])c1 20 µM, COc1ccc(CNC(=O)Cc2csc(Nc3nc(=S)[nH]c4ccccc34)n2)cc1 0.224 µM, O=S(=O)(N/N=C/c1ccc2c(c1)OCCO2)c1ccc(Cl)cc1 1.41 µM, CCOc1ncccc1C(=O)OCC(=O)Nc1cc(C)ccc1C 8.91 µM, CCCC[C@H]1C[C@@H]1[C@@H]1N(P(=O)(c2ccccc2)c2ccccc2)[C@](CO)(c2ccccc2)CC12CC2 15.8 µM, COc1ccccc1NC(=O)[C@H](COCc1ccccc1)NC(=O)OC(C)(C)C 7.94 µM, COc1ccccc1C(c1nnnn1C(C)(C)C)N1CCCc2ccccc21 (configuration not stated) 3.98 µM, COC(=O)C/C=C\[C@@H](C)[C@@H](/C=N\O[C@@H](C)c1cc(-c2c(C)cc(C)cc2C)no1)NS(=O)(=O)c1ccc(C)cc1 2.51 µM, Cc1ccc(C(=O)C2=C(O)C(=O)N(CCCn3ccnc3)C2c2ccc(OC(C)C)cc2)o1 (configuration not stated) 11.2 µM, Oc1c(Cl)cc(C(c2cc(Cl)c(O)c(Cl)c2)C(c2cc(Cl)c(O)c(Cl)c2)c2cc(Cl)c(O)c(Cl)c2)cc1Cl 0.1 µM, COc1cccc(CNC(=O)CCNC(=O)Cn2ccc3ccccc3c2=O)c1 3.16 µM, Cc1ccc(C(C2C(=O)CC(C)(C)CC2=O)C2C(=O)CC(C)(C)CC2=O)s1 28.2 µM, Cc1onc(-c2c(Cl)cccc2Cl)c1C(=O)Nc1ccc2c(c1)OCO2 1.41 µM, Cc1ccccc1Oc1ccc(-c2nc(N)nc(N)n2)cc1 8.91 µM, CCc1c(C(=O)O)[nH]c2ccc(Br)cc12 15.8 µM, CC(=O)c1cccc(NC(=O)CCC2CCCC2)c1 14.1 µM, CC(=O)Nc1ccc(S(=O)(=O)NC2(C(F)(F)F)NC(=O)N(c3ccc(Cl)cc3)C2=O)cc1 (configuration not stated) 10 µM, c1cc(CSSCc2ccncc2)ccn1 1.58 µM, OCCN(Cc1ccccc1)Cc1cccc(Cl)c1Cl 3.98 µM, Cc1[nH]nc(Nc2ccccc2)c1[N+](=O)[O-] 20 µM, CCCNS(=O)(=O)c1ccc(OCC(=O)OC)cc1 7.08 µM, O=C(c1ccncc1)N1CCC2(CCCN(Cc3ccncc3)C2)CC1 5.01 µM

AC50, inactive:
CC(C)[C@H](CO)Nc1nc(Nc2ccc(C(=O)O)c(Cl)c2)c2ncn(C(C)C)c2n1, N[C@H](C(=O)O)c1cc(O)cc(O)c1, CN1[C@@H]2CC[C@H]1CC(OC(c1ccccc1)c1ccccc1)C2 (some centres not stated), COc1ccccc1CN1CCCC2(CCN(C(C)=O)CC2)C1, COc1ccccc1CN1CCC2(CC1)CCN(C(=O)c1ccco1)CC2, O=C(Cn1nc(C(F)F)cc1C(F)F)N/N=C/c1ccc2c(c1)OCO2, CC(C)NC(=O)N1CC[C@@]2(CCCN(C(=O)c3csnn3)C2)C1, Cc1nc2cnc(N3CCN(C)CC3)nc2n(C)c1=O, O=C(O)CP(=O)(O)O, c1cc(CN2CCCCC2)cc(OCCCNc2nc3ccccc3s2)c1, O=C(/C=C/c1ccc(Cl)cc1)NCCN1CCOCC1, COC(=O)c1ccc(NC(=O)C2CCCCC2C(=O)O)cc1 (configuration not stated), NCC[C@H]1CCC[C@H](CCN)N1, CN1CCN(c2ncc3nc(-c4cc(F)cc(F)c4)c(=O)n(Cc4cccs4)c3n2)CC1, Cc1nn(Cc2ccccc2Cl)c(C)c1NC(=O)CCCn1nc(C)c([N+](=O)[O-])c1C, CN(C)CCCNc1c(C(=O)O)cnc2c1cnn2C, O=C(O)CCCCCNC(=O)c1ccccc1Br, O=C(O)CSc1ncnc2sc3c(c12)CCC3, C/C(=N\NC(=O)CC1N=C(Cc2ccccc2)NNC1=O)c1ccc(Cl)cc1Cl (configuration not stated), CC1=NS(=O)(=O)c2cc(Cl)ccc2N1, COc1cccc(C2C3(C#N)C(N)=NC(OC)(OC)C23C#N)c1 (configuration not stated), COc1cc(C2NC(=O)NC(O)(C(F)(F)F)C2C(=O)c2ccc(Cl)cc2)ccc1O (configuration not stated), COc1ccc(-c2nc(C#N)c(N3CCC(C(N)=O)CC3)o2)cc1OC, N[C@@H](CO)C(=O)O, COC(=O)C(C(=O)OC)C(C[N+](=O)[O-])c1ccc(OC)c(OC)c1 (configuration not stated), N#Cc1cccc(NC(=O)N2CCC3(CC2)CCN(C(=O)c2csnn2)CC3)c1, N#Cc1cccc(NC(=O)N2CCC3(CC2)CCN(C(=O)c2cccc(F)c2)CC3)c1, C[C@@H]1O[C@H](O[C@@H]2[C@@H](Oc3cc(O)c4c(c3)O[C@H](c3ccc(O)cc3)CC4=O)O[C@@H](CO)[C@@H](O)[C@H]2O)[C@@H](O)[C@H](O)[C@@H]1O, CCN(CC)C(=O)Cn1cnc([N+](=O)[O-])n1, CCn1c(-c2ccc3ncccc3c2)n[nH]c1=S, Fc1ccc(-c2ccnc3nc(N4CCOCC4)nn23)cc1, Cc1nc2ccccc2n1CC(=O)N/N=C\c1ccccn1, Cc1ccnc2nc(C(=O)OCC(=O)Nc3ccc4c(c3)OC(F)(F)O4)nn12

activity, negative = inhibition, inactive:
Cc1noc(C)c1-c1cc(Nc2ccc(F)cc2)ncn1 -1.17% [at 2.29 µM], N/C(CC/C(N)=N/O)=N\O -8.92% [at 11.4 µM], O=C(Nc1ccc2ncccc2c1)Nc1ccc2ncccc2c1 4.23% [at 11.4 µM], Cc1noc(C)c1-c1nc(NCCN2CCOCC2)c2ccccc2n1 1.01% [at 2.29 µM], CO[C@H]1COC(=O)CCC[C@H](C)[C@H](OC)COC(=O)C/C=C\[C@@H]1C 25.3% [at 11.4 µM], NC(=O)NC(=O)[C@H]1CCCC[C@@H]1C(=O)O 7.71% [at 11.4 µM], N[C@@H](Cc1ccnnc1)C(=O)O -15.4% [at 11.4 µM], COc1ccc2[nH]cc(CCNc3ncncc3-c3cccnc3)c2c1 0.571% [at 2.29 µM], CC(=O)NCCNc1ncnc2ccc(-c3ccc4c(c3)OCO4)cc12 5.09% [at 2.29 µM], Cc1cnc(CNc2ccnc(-c3ccccc3C(F)(F)F)n2)cn1 8.33% [at 2.29 µM], C[C@@H](CNC(N)=O)NC(N)=O 20.8% [at 11.4 µM], CN(Cc1ccco1)c1cc(-c2ccoc2)ncn1 -1.76% [at 2.29 µM], Clc1ccc(Cl)c(SCCCN2CCNCC2)c1 -3.39% [at 11.4 µM], NC(N)=NC[C@@H]1CCCCCCN1 3.41% [at 11.4 µM], Nc1ncnc2c([C@@H]3O[C@@H](CO)[C@H](O)[C@@H]3O)nsc12 -6.07% [at 11.4 µM], Clc1ccc2c(NCCNC3CCCCC3)ccnc2c1 -4.74% [at 11.4 µM], CCOC(=O)c1c(C)c(C)n2c1NC(=O)C2 -2.03% [at 11.4 µM], CSc1nc2cc(S(=O)(=O)N3CCCCC3)ccc2s1 -29.2% [at 11.4 µM], NCS(=O)(=O)O -4.35% [at 11.4 µM], N#C[C@H]1CN[C@H](N)N[C@@H]1N -4.64% [at 11.4 µM], c1ccc(Nc2nc(-c3ccc4c(c3)OCO4)nc3ccccc23)cc1 -5.32% [at 2.29 µM], CN(C)c1ccnc(-c2ccccc2C(F)(F)F)n1 10.1% [at 2.29 µM], CCC(=O)[C@@]1(C)[C@H](C)C[C@@H]2[C@@H]3CCC4=CC(=O)C=C[C@@]4(C)[C@H]3[C@H](O)C[C@]21C -3.76% [at 25.6 µM]

Source: PubChem BioAssay AID1851 (National Center for Advancing Translational Sciences (NCATS), 2009)
